Laboratory results published in PubChem BioAssay (Tox21).
Where “and” joins values, the source holds several entries; their conditions need not be identical. Equal entries are not always repeated. Records with an inconclusive call do not appear. A call without a number means that no potency is given here. A structure can be active in one record and inactive in another. Calls of active or inactive are those of the source. Unless noted, calls come from the whole dose curve; as a rule, active = well fitted curve in the direction sought with a large enough effect in the repeat runs; inconclusive = weak or mixed curves; inactive = no such curve, though single readings can be large; an effect the other way counts as inactive or inconclusive.

What was measured:
[1] = qHTS assay to identify small molecule antagonists of the thyroid receptor (TR) signaling pathway - cell viability counter screen (AID 743064); note: nearly all actives have a fitted effect of over 50% in size
Summary of the method: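 In-well cytotoxicity read by CellTiter-Fluor (30 min, 37 C) following 23.5 h exposure of GH3 cells bearing a TRE-luciferase sensor. Compounds were added alongside 1 nM (final) T3 to drive TR transactivation.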

[2] = qHTS assay to identify small molecule antagonists of the thyroid receptor (TR) signaling pathway (AID 743065); note: nearly all actives have a fitted effect of over 55% in size; note: potency is the fitted concentration of half-maximal effect
Summary of the method: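 GH3.TRE-Luc rat pituitary cells (two TREs driving luciferase) were dosed with compound, then stimulated with 1 nM T3 (final) for 23.5 h at 37 C. ONE-Glo luminescence was the read-out, with CellTiter-Fluor fluorescence as the cytotoxicity counter-screen.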

[3] = tested on: thyroid hormone receptor (rat, GH3 cells); assay: qHTS assay to identify small molecule agonists of the thyroid receptor (TR) signaling pathway (AID 743066; calls by dose curve)
[4] = qHTS assay to identify small molecule antagonists of the estrogen receptor alpha (ER-alpha) signaling pathway - cell viability counter screen (AID 743074; calls by dose curve; note: nearly all actives have a fitted effect of over 45% in size)
[5] = qHTS assay to identify small molecule antagonists of the estrogen receptor alpha (ER-alpha) signaling pathway using the BG1 cell line - cell viability counter screen (AID 743081);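 note: compound given together with 17beta-estradiol as the ER stimulus; series mostly up to about 70 µM; nearly all actives have a fitted effect of over 45% in size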
Aromatase (Homo sapiens) = Aromatase (Homo sapiens) (UniProt P11511); assay: qHTS assay to identify aromatase inhibitors (AID 743083); note: nearly all actives have a fitted effect of over 55% in size; note: potency is the fitted concentration of half-maximal effect
[6] = qHTS assay to identify aromatase inhibitors - cell viability counter screen (AID 743084);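 note: cells stimulated with testosterone during compound exposure; nearly all actives have a fitted effect of over 55% in size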
[7] = target: Aryl hydrocarbon receptor (Homo sapiens) (UniProt P35869); assay: qHTS assay to identify small molecule that activate the aryl hydrocarbon receptor (AhR) signaling pathway (AID 743085);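 note: HG2L7.5c1 human HepG2 liver cells with stably integrated DRE-driven firefly reporter; series mostly up to about 70 µM; nearly all actives have a fitted effect of over 15% in size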
Summary of the method: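 Luminescence (ONE-Glo) from a dioxin-responsive-element luciferase reporter in HG2L7.5c1 HepG2 cells after 24 hr compound exposure at 37C; viability measured by CellTiter-Fluor fluorescence beforehand.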

[8] = qHTS assay to identify small molecule that activate the aryl hydrocarbon receptor (AhR) signaling pathway - cell viability counter screen (AID 743086);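 note: HepG2 liver cells carrying the AhR DRE luciferase reporter; series mostly up to about 70 µM; nearly all actives have a fitted effect of over 45% in size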
Summary of the method: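 HepG2-AhR-luc (HG2L7.5c1) cells, 4000/well, treated 24 h at 37 C with compound; viability measured as CellTiter-Fluor fluorescence after 30 min in the same wells as the luciferase read.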

[9] = target: Peroxisome proliferator-activated receptor gamma (Homo sapiens) (UniProt P37231); assay: qHTS assay to identify small molecule agonists of the peroxisome proliferator-activated receptor gamma (PPARg) signaling pathway (AID 743094; active = well fitted activation curve with a large enough effect in the signal ratio in the repeat runs, not every such curve was filed as active; the % refers to the signal ratio)
Summary of the method: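 Reporter activation was scored by fluorescence of cleaved LiveBLAzer B/G substrate (1 h, room temperature) in PPARg-bla HEK293H cells previously treated 17 h at 37C with DMSO-dissolved compounds.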

[10] = target: Peroxisome proliferator-activated receptor gamma (Homo sapiens) (UniProt P37231); assay: qHTS assay to identify small molecule antagonists of the peroxisome proliferator-activated receptor gamma (PPARg) signaling pathway (AID 743191; calls by dose curve; note: series mostly up to about 63 µM; nearly all actives have a fitted effect of over 30% in size)
Summary of the method: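 GeneBLAzer PPARg UAS-bla HEK293H cells, 5 h post-plating, exposed to compounds 17 h at 37C. LiveBLAzer B/G FRET substrate added for 1 h at room temperature; beta-lactamase reporter read by fluorescence intensity.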

[11] = qHTS assay to identify small molecule antagonists of the peroxisome proliferator-activated receptor gamma (PPARg) signaling pathway - cell viability counter screen (AID 743194); note: nearly all actives have a fitted effect of over 55% in size
Summary of the method: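 Cytotoxicity counter screen in PPARg-bla HEK293H cells, same wells as reporter assay. Compounds plus 50 nM rosiglitazone (final) for 17 h at 37 C, then viability read by CellTiter-Glo luminescence.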

[12] = qHTS assay for small molecule agonists of the antioxidant response element (ARE) signaling pathway (AID 743202; active = well fitted activation curve with a large enough effect in the signal ratio in the repeat runs, not every such curve was filed as active; the % refers to the signal ratio; note: potency is the fitted concentration of half-maximal effect)
Summary of the method: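 HepG2 ARE-bla cells; 16 h treatment at 37 C; FRET-based beta-lactamase fluorescence read after 2 h substrate incubation at room temperature.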

[13] = qHTS assay for small molecule agonists of the antioxidant response element (ARE) signaling pathway - cell viability counter screen (AID 743203; calls by dose curve; note: nearly all actives have a fitted effect of over 55% in size)
Summary of the method: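 Viability counter screen: stably transfected ARE-bla HepG2 line, 16 hrs compound exposure at 37C/5% CO2, ATP-based CellTiter-Glo luminescence measured in the reporter wells.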

[14] = qHTS assay for small molecule activators of the heat shock response signaling pathway - cell viability counter screen (AID 743209); note: nearly all actives have a fitted effect of over 50% in size
Summary of the method: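 Viability of HSE-bla HeLa cells is measured with CellTiter-Glo in the wells already used for the reporter read. Compound exposure lasts 5 h at 37 C, and luminescence is read after 30 min at room temperature.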

[15] = qHTS assay for small molecule activators of the heat shock response signaling pathway (AID 743210; active = well fitted activation curve with a large enough effect in the signal ratio in the repeat runs, with a control signal flat, not every such curve was filed as active; the % refers to the signal ratio;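 note: HeLa cells with beta-lactamase reporter driven by heat shock elements; series mostly up to about 63 µM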)
Summary of the method: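 Following overnight attachment, HSE-bla HeLa cells received test compounds for 5 h at 37 C; beta-lactamase activity was then detected via FRET substrate fluorescence.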

[16] = target: Estrogen receptor (Homo sapiens) (UniProt P03372); assay: qHTS assay to identify small molecule antagonists of the estrogen receptor alpha (ER-alpha) signaling pathway (AID 743069; active = well fitted curve in the direction sought with a large enough effect in the signal ratio in the repeat runs, not every such curve was filed as active; the % refers to the signal ratio)
Summary of the method: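 In this cell-based reporter format, GripTite HEK293 cells harbouring ER-alpha-UAS-bla were grown overnight with 2% charcoal-stripped FBS, dosed with DMSO-dissolved compounds, then challenged with 17beta-estradiol. After 18 hr at 37C, beta-lactamase activity was detected by FRET fluorescence.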

[17] = target: Estrogen receptor (Homo sapiens) (UniProt P03372); assay: qHTS assay to identify small molecule agonists of the estrogen receptor alpha (ER-alpha) signaling pathway (AID 743075; calls by dose curve)
[18] = target: Estrogen receptor (Homo sapiens) (UniProt P03372); assay: qHTS assay to identify small molecule agonists of the estrogen receptor alpha (ER-alpha) signaling pathway using the BG1 cell line (AID 743079); note: nearly all actives have a fitted effect of over 20% in size; note: potency is the fitted concentration of half-maximal effect
[19] = qHTS assay to identify small molecule antagonists of the estrogen receptor alpha (ER-alpha) signaling pathway using the BG1 cell line (AID 743080; calls by dose curve;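 note: BG1 cells stimulated with 17beta-estradiol alongside compound; series mostly up to about 70 µM; nearly all actives have a fitted effect of over 25% in size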)
Summary of the method: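 Endogenous full-length ER-alpha in BG1-Luc-4E2 cells drives a stably integrated 4×ERE luciferase gene; compounds were tested against 17beta-estradiol over 21.5 h, with luminescence and multiplexed viability fluorescence recorded.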

Sequence of Peroxisome proliferator-activated receptor gamma (Homo sapiens) (P37231 whole entry, looked up): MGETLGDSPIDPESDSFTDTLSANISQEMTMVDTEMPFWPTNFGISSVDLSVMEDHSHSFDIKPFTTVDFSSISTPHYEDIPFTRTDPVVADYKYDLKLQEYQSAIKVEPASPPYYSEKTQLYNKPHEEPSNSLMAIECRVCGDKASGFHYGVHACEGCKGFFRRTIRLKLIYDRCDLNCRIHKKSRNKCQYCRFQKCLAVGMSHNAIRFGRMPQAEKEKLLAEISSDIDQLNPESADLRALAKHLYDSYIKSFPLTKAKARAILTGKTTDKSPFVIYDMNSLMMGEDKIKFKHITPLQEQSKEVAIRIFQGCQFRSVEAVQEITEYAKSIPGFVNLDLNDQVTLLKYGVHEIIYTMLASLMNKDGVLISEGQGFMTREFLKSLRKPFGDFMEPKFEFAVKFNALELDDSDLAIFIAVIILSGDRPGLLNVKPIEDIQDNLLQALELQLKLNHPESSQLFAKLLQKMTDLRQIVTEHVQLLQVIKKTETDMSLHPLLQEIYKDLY
Sequence of Aromatase (Homo sapiens) (P11511 whole entry, looked up): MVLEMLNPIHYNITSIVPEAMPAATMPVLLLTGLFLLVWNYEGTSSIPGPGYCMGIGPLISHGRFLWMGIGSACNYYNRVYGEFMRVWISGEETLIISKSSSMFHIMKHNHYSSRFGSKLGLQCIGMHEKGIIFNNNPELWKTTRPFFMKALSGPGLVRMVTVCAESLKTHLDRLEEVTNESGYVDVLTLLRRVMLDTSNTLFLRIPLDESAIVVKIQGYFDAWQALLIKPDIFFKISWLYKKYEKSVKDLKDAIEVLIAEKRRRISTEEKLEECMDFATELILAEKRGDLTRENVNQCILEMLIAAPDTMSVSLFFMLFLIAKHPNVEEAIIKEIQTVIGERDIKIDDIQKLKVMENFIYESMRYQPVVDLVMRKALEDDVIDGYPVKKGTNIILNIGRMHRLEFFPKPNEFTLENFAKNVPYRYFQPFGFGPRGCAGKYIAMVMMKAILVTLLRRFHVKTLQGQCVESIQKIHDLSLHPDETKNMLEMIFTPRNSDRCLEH
Sequence of Aryl hydrocarbon receptor (Homo sapiens) (P35869 whole entry, looked up): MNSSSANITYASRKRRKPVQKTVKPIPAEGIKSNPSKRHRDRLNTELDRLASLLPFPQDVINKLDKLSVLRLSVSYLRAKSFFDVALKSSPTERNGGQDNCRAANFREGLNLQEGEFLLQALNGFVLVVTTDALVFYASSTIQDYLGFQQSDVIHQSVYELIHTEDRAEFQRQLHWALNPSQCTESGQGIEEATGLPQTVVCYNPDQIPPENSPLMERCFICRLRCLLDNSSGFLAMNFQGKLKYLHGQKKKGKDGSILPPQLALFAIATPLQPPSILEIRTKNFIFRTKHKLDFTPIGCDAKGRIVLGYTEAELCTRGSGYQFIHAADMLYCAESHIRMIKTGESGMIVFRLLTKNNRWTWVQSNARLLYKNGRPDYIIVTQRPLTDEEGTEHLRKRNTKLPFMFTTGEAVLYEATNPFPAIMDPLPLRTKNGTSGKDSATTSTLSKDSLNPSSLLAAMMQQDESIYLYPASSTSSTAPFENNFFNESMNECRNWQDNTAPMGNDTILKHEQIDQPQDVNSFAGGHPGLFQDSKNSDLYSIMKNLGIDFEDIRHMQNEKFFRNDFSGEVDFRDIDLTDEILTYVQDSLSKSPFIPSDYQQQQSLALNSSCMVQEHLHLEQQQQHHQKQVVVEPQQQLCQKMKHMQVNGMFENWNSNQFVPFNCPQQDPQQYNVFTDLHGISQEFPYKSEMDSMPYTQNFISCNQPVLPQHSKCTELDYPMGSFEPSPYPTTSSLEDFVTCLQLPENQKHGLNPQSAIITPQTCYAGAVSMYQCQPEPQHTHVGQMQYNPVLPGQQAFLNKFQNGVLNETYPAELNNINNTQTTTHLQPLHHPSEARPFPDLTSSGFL
Sequence of Estrogen receptor (Homo sapiens) (P03372 whole entry, looked up): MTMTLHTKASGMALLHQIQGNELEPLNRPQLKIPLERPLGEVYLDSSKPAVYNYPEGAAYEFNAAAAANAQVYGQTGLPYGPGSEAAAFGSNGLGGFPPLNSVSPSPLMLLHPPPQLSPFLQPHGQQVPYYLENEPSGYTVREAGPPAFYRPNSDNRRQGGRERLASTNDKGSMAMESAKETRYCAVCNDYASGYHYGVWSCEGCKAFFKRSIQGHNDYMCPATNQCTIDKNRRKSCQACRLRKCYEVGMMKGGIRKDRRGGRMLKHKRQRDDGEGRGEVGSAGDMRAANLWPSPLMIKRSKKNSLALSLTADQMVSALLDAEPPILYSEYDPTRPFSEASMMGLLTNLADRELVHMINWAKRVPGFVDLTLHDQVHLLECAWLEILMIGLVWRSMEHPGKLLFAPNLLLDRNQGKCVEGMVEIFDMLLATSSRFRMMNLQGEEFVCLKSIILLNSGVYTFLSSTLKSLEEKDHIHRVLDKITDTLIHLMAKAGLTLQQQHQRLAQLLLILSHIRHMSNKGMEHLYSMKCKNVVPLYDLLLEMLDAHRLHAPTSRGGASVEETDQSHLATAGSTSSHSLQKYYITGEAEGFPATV

SMILES | Potency [1] | Potency [2] | Potency [3] | Potency [4] | Potency [5] | Potency (Aromatase (Homo sapiens)) | Potency [6] | Potency [7] | Potency [8] | outcome [9] | Potency [10] | Potency [11] | Potency [12] | Potency [13] | Potency [14] | outcome [15] | Potency [16] | Potency [17] | Potency [18] | Potency [19]
C=CCCCCCCCCCC | inactive | inactive | inactive | inactive | inactive | inactive | inactive | inactive | inactive | inactive | inactive | inactive | inactive | inactive | inactive | inactive |  |  |  | 
CC1(C)O[C@@H]2C[C@H]3[C@@H]4C[C@H](F)C5=CC(=O)C=C[C@]5(C)[C@@]4(F)[C@@H](O)C[C@]3(C)[C@]2(C(=O)CO)O1 | inactive |  | inactive | inactive | inactive | inactive | inactive | inactive | inactive | inactive | inactive | inactive | inactive | inactive | inactive | inactive | inactive | inactive | inactive | inactive
CN(C)/N=N/c1nc[nH]c1C(N)=O | inactive |  | inactive | inactive | inactive | inactive | inactive | inactive | inactive | inactive | inactive | inactive | inactive | inactive | inactive | inactive | inactive | inactive | inactive | inactive
[Na+] | inactive |  | inactive | inactive | inactive | inactive | inactive | inactive | inactive | inactive | inactive | inactive | inactive | inactive | inactive | inactive | inactive | inactive | inactive | inactive
Cc1ccc(S(=O)(=O)O)cc1C | inactive |  | inactive | inactive | inactive | inactive | inactive |  | inactive | inactive | inactive | inactive | inactive | inactive | inactive | inactive | inactive | inactive | inactive | inactive
O=C(O)c1cc(=O)[nH]c(=O)[nH]1 | inactive |  | inactive | inactive | inactive | inactive | inactive | inactive | inactive | inactive | inactive | inactive | inactive | inactive | inactive | inactive | inactive | inactive | inactive | inactive
O=C1CCc2ccccc2O1 | inactive |  | inactive | inactive | inactive | inactive | inactive | inactive | inactive | inactive | inactive | inactive | inactive | inactive |  | inactive | inactive | inactive | inactive | inactive
C=CC(C)(O)CCC=C(C)C (configuration not stated) | inactive | inactive | inactive | inactive | inactive | inactive | inactive | inactive | inactive | inactive | inactive | inactive | inactive | inactive | inactive | inactive |  |  |  | 
Clc1ccc(Sc2cc(Cl)c(Cl)cc2Cl)cc1 | inactive | inactive | inactive | inactive | inactive | inactive | inactive |  | inactive | inactive |  | inactive | inactive | inactive |  |  |  |  |  | 
CC(=O)Nc1ccc2c(c1)Cc1cc(NC(C)=O)ccc1-2 | inactive |  | inactive | inactive | inactive | inactive | inactive |  | inactive | inactive | inactive | inactive | inactive | inactive | inactive | inactive | inactive | inactive | 9.66 µM (active) and 864 nM (active) | 
Cc1ccc(C)c(O)c1 | inactive | inactive | inactive | inactive | inactive | inactive | inactive | inactive | inactive | inactive | inactive | inactive | inactive | inactive |  | inactive |  |  |  | 
CC1(C)NC(=O)N(c2ccc([N+](=O)[O-])c(C(F)(F)F)c2)C1=O | inactive | 23.7 µM (active) and 24.3 µM (active) | inactive | inactive | inactive | inactive and 27.3 µM (active) | inactive |  | inactive | inactive | inactive | inactive | 6.86 µM (active) and 26.6 µM (active) | inactive | inactive | inactive |  |  |  | 
O=S1(=O)CCCO1 | inactive |  | inactive | inactive | inactive | inactive | inactive | inactive | inactive | inactive | inactive | inactive | inactive | inactive | inactive | inactive | inactive | inactive | inactive | inactive
